Bioassay records as filed in PubChem.
A selection: hits, their analogues and other compounds. The true share with any hit is near 7.3%.
NPC1 prom act = activates the NPC1 promoter; 320,000 tested, 2.4% active; Huh7 NPC1 promoter luciferase reporter, 24 h; Potency, µM (titrated, usually from 9.22 µM), without a hit: top-dose activation, hits mostly activators; further: % of control where 0% means no effect; nearly all actives have a fitted effect of over 60% in size
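Compounds in DMSO were transferred onto Huh7 NPC1-luciferase reporter cells pre-incubated 2 h; after 24 h at 37 °C, Amplite reagent was dispensed and luminescence recorded 10 min later.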
SMN2 splice enh = increases expression of the SMN2 splice variant | HEK293 SMN2-luciferase splicing reporter, luminescence, 30-36 h | Potency, µM (titrated, usually from 46.1 µM), for inactives: at the highest dose activity change, positive = activation, usual class: activators | 210,000 tested, 2.8% active | AID 1458; further: % of control where 0% means no effect; nearly all actives have a fitted effect of over 55% in size
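qHTS luciferase splicing reporter: luminescence rises when SMN2 exon 7 is included in transfected HEK293 cells. Compound exposure lasted 30-36 h at 37C, with 4.5 mM final sodium butyrate as control, followed by a ONE-Glo read.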
FLuc counter = counter-screen for miR-21 project: firefly luciferase inhibitors or activators | 360,000 tested, 6.9% active | Potency, µM (top dose mostly 57.5 µM), without a hit: at the top dose activity change, negative = inhibition, actives largely listed as inhibitors | P08659 | purified FLuc, Km substrates, luminescence inhibition | AID 588342;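 further: plate controls were vehicle for no effect and reference inhibitor for full effect; nearly all actives have a fitted effect of over 55% in size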
Target sequence (P08659 whole entry, looked up): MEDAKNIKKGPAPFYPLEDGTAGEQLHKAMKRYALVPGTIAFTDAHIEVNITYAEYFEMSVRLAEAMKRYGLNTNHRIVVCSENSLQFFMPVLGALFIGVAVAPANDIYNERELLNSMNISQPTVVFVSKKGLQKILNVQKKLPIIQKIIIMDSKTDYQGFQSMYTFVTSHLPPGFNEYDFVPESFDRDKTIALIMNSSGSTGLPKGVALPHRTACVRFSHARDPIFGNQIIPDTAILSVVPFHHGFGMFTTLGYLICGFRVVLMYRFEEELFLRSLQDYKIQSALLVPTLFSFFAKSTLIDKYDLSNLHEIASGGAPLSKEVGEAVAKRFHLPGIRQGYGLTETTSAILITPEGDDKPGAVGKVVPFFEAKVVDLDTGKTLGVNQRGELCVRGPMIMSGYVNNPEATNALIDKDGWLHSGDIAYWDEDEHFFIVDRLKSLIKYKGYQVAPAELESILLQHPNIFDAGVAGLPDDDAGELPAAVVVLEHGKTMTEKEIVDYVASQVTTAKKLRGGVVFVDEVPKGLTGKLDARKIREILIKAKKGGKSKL
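Biochemical qHTS of compounds, final roughly 60 µM downward over six points, against 10 nM purified firefly luciferase using Km concentrations of substrates (10 uM D-luciferin, 10 uM ATP) in Tris acetate pH 7.5 buffer; luminescence output.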
KinaseGlo FLuc = blocks Kinase-Glo luciferase, a counter-screen artifact; Q27757; Kinase-Glo luciferase, ATP luminescence, 8 min; Potency, µM (highest dose often 38.3 µM), without a hit: at the highest dose activity change, negative = inhibition, hits mostly inhibitors; 200,000 tested, 0.28% active; AID 1379; further: on the % scale 0 is the no-effect control and ±100 the full control effect; nearly all actives have a fitted effect of over 60% in size
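Luminescence was the read-out, taken after 8-minute incubation at ambient temperature. Luciferase turned over luciferin with 10 uM ATP in imidazole pH 7.2 buffer containing KCl, MgCl2, Tween 20 and BSA.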
Rab9 prom act = activators of Rab9 promoter | Huh7 Rab9 promoter-luciferase reporter, luminescence, 24 h | Potency, µM (highest dose often 9.22 µM), for the others: at the top dose activation, negative = inhibition, hits mostly activators | 320,000 tested, 2.8% active | AID 485297; further: % of control where 0% means no effect; nearly all actives have a fitted effect of over 60% in size
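Luciferase signal after 10 min detection reagent at ambient indicates Rab9 promoter upregulation; stably transfected Huh7 cells were treated 24 h with compound in DMSO at 37 °C, 5% CO2.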
ELG1 genotox = genotoxicity induction in ELG1-luciferase HEK293T cells. 330,000 tested, 1.3% active. HEK293T ELG1-luciferase reporter, luminescence, 16 h. Potency, µM (highest dose often 46 µM), for the others: top-dose activity change, positive = activation, hits mostly activators. AID 504466; further: % of control where 0% means no effect; nearly all actives have a fitted effect of over 60% in size
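After overnight (16 hr) compound treatment at 37 °C, ELG1-luciferase HEK293T cells were lysed with ONE-Glo; luminescence quantified 30 min later at room temperature.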
Starred values were filed as active, the others as inactive; ? = inconclusive; . = not tested or not shown. The call rests on the fitted dose curve; in most records, active means well fitted curve in the direction sought with a large enough effect; inconclusive means small, poorly fitted or top-dose-only effect, or another doubt; inactive means no such curve, though single readings can be large; an effect the other way counts as inactive or inconclusive. Potency means the concentration at half of the fitted maximal effect.

SMILES | NPC1 prom act | SMN2 splice enh | FLuc counter | KinaseGlo FLuc | Rab9 prom act | ELG1 genotox
Cc1ccc2c(c1)cc1c(=O)[nH]ncn12 | ? | -5% | 21µM* | -2% | ? | ?
CCN(CC)c1ccc(C(=O)NNC(=O)CN2C(=O)NC3(CCCCC3)C2=O)cc1 | -6% | . | 9.5µM* | . | 1% | 9%
N/C(=N\OC(=O)c1cc(Cl)ccc1Cl)c1ccncc1 | 20% | . | 13µM* | -4% | ? | ?
O=C(/C=C/c1ccco1)NCc1ccccn1 | 0% | 10% | -10% | 0% | 11% | 5%
Cc1ccc(-c2nnc(/C=C/c3ccccc3)o2)cc1 | 22% | 18µM* | 17µM* | -3% | 18% | ?
CC(=O)c1ccc(N2CCN(C(=O)c3ccco3)CC2)c(F)c1 | ? | 2.8µM* | -23% | 2% | ? | ?
CC(C)c1ccc(OCC(=O)Nc2cc(-c3ccccc3)no2)cc1 | . | 9% | 0% | . | . | .
COc1cc(/C=C2/C(=O)c3cccc([N+](=O)[O-])c3C2=O)c(Br)cc1O | -4% | ? | ? | 11µM* | -9% | -6%
CCOc1ccc(N=C2NN=C(c3cc(C)n(CC4CCCO4)c3C)CS2)cc1 (centres undefined) | 27% | 27% | 13µM* | -2% | ? | 7%
Cc1cccc(C(=O)NCC(=O)OCC(=O)c2ccc(C)s2)c1 | . | . | . | . | . | 3%
O=C(O)CCC(=O)CCC(=O)c1ccc(Cl)cc1 | 1% | -4% | ? | 8% | -2% | 0%
C/C(=N/Nc1nc(C)c(C)s1)c1cccc([N+](=O)[O-])c1 | ? | . | 12µM* | . | ? | ?
Cc1cc(-c2ccc(Br)cc2)n[nH]1 | ? | ? | 19µM* | 1% | ? | ?
Cc1cc(NC(=O)c2cccc(F)c2)ncc1NC(=O)c1ccco1 | 1.3µM* | 14µM* | 11µM* | ? | 2µM* | 3.7µM*
Fc1ccc(CNc2ccccn2)cc1 | 8% | . | -30% | . | 14% | 5%
O=C(COc1ccccc1[N+](=O)[O-])N1CCC(c2nc3ccccc3o2)CC1 | . | . | 1% | . | . | .
Cc1cccc(N(CC(=O)NC(C)c2ccccc2)S(=O)(=O)c2ccccc2)c1C (centres undefined) | . | -14% | -11% | . | . | .
CCOc1ccc(-n2c(Cc3ccccc3)nnc2SCc2nc(-c3cccs3)no2)cc1 | . | -2% | -14% | . | . | .
Nc1ccc(-c2cc(N)n(-c3ccccc3)n2)cc1 | 0% | ? | ? | -28% | ? | 9%
Oc1c(Br)cc(C2N=C(c3ccccc3)NO2)cc1Br (centres undefined) | 18% | -20% | 17µM* | -5% | 8% | 19%
Cc1ccc(C)n1-c1ccc(-c2ccn[nH]2)cc1 | ? | 13µM* | 12µM* | 2% | ? | ?
Cc1ccc2c(c1)N(C(=O)N1CCC(C(=O)NC3CCCCCC3)CC1)CCO2 | . | . | -1% | . | . | .
CCOc1ccccc1NC(=O)c1ccc2c(Cl)c3c(nc2c1)CCCC3 | . | -2% | 2.7µM* | . | . | .
COc1cccc(Nc2nc3ccc(C)cc3nc2-n2nc(C)cc2C)c1 | . | -5% | -1% | . | . | .
Clc1ccc(C[n+]2csc3ccccc32)cc1 | 0% | -3% | 6.7µM* | -4% | -7% | 0%
O=C(NC(=S)NCCN1CCOCC1)c1ccc(F)cc1 | -1% | ? | 1% | 1% | -3% | -1%
COc1ccc(Oc2ncc3nc(-c4ccccc4)c(=O)n(Cc4cccs4)c3n2)cc1 | . | -26% | . | 2% | . | .
CCCn1c(-c2ccc(F)cc2)nc2c(NCCN3CCCCC3)nc(C)nc21 | . | -5% | . | -4% | . | .
CN(C)S(=O)(=O)c1ccc(C(=O)Nc2nc3ccccc3[nH]2)cc1 | ? | 11µM* | ? | -1% | ? | ?
